Screening data as filed in PubChem BioAssay.
Pf growth 48h: P. falciparum growth inhibition at 48 hours (one generation). P. falciparum luciferase growth in erythrocytes, 48 h. Potency, µM (series often up to 28.7 µM), for the others: at the top dose activity change, negative = inhibition, hits mostly inhibitors. hit rate 5.9% among 310,000. AID 504832
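In quantitative HTS format, infected erythrocytes bearing luciferase-reporter parasites were treated for a single generation at 37 C. Luminescence after adding detection reagent served as the growth measure.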
Pf growth 96h: inhibits malaria parasite growth, 96 h. Potency, µM (series often up to 28.7 µM), inactives show at the top dose activity change, negative = inhibition, usual class: inhibitors. P. falciparum luciferase reporter growth, 96 h. AID 504834. hit rate 6.9% among 320,000
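Infected RBCs, 2% Hct / 0.05% parasitemia final; luciferase-reporter P. falciparum; cpd 96 h, 37 C, 5% CO2; luciferase detection reagent; luminescence.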
HCV inhibitor: blocks hepatitis C virus; hit rate 3.4% among 340,000; Huh7.5.1 HCVcc-Cre infection, luciferase reporter, 44 h; Potency, µM (titrated, usually from 41.8 µM), for inactives: at the highest dose activity change, negative = inhibition, most hits filed as inhibitors; AID 651820
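After 44 h co-culture of compound, cells and HCVcc-Cre (~0.5 moi), substrate is added for 15 min at room temperature and luciferase measured over 15 sec. Cells were seeded at 1,000/well and pre-cultured 4 h.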
AMA1-RON2 inh: inhibitors of Plasmodium falciparum AMA1-RON2 interaction; AlphaScreen AMA1-biotinylated RON2 peptide binding; Potency, µM (doses to about 58.2 µM), without a hit: at the top dose activity change, negative = inhibition, actives largely listed as inhibitors; hit rate 0.2% among 360,000; AID 720542;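 further: 0% = vehicle wells and -100% = peptide control; nearly all actives have a fitted effect of over 45% in size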
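AMA1 (3D7) with his tag at 25 nM final met compounds first, then biotinylated RON2 peptide at 25 nM; detection used donor plus acceptor beads, 10 µg/mL apiece, read by AlphaScreen after 30 min at room temperature.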
* = called active by the depositor; ? = inconclusive; · = no result given; [ ] = remark or other dose. A selection: hits, their analogues and other compounds. The true share with any hit is near 11%. The call rests on the fitted dose curve; in most records, active means well fitted curve in the direction sought with a large enough effect; inconclusive means small, poorly fitted or top-dose-only effect, or another doubt; inactive means no such curve, though single readings can be large; an effect the other way counts as inactive or inconclusive. Unless noted, on the % scale 0 is the no-effect control and ±100 the full control effect; potency means the concentration at half of the fitted maximal effect.

SMILES	Pf growth 48h	Pf growth 96h	HCV inhibitor	AMA1-RON2 inh
COC(=O)c1cccc(C23CC4(C2)[C@H](CN(Cc2ccc(-c5ccccc5)cc2)[C@@H]4c2ccccc2)C3c2ccc(C(F)(F)F)cc2)c1 (stereo partly specified)	?	?	-0.4%	-1.7%
CN(C)CCN(C(=O)c1ccc2c(c1)OCCO2)c1nc2ccc(Cl)cc2s1	46.2%	?	?	0.0%
CC1=NN(c2cccc(F)c2)C(=O)/C1=C/c1ccc(N(C)C)cc1	-11.2%	?	26.2%	-3.7%
O=S1(=O)CCC(NC(=S)N2CCOCC2)C1 (stereo unspecified)	-23.6%	3.0%	?	19.0%
C=CCNC(=O)c1ccccc1NC(=O)c1ccc(Cl)c(S(=O)(=O)Nc2cc(C)ccc2C)c1	?	8.28µM*	12.6µM*	-1.4%
CCCCCCNS(=O)(=O)c1ccc(NC(=O)C2CCCO2)cc1 (stereo unspecified)	-15.2%	?	?	0.4%
C#CC[N+]1(CC#Cc2ccccc2)CCCC1	3.29µM*	49.5%	-9.6%	-1.8%
CC1CC(C)CN(c2nc3c(c(=O)n(C)c(=O)n3C)n2CCSc2nc3ccccc3o2)C1 (stereo unspecified)	·	·	8.7%	-6.3%
Cc1cc(C)cc(OCC(=O)Nc2ccc(CN3CCCCC3)cc2)c1	11.7µM*	?	-18.4%	-5.7%
CCCn1nc2cc(C(=O)NCC34CC5CC(CC(C5)C3)C4)ccc2c1OCC	11.7µM*	?	?	-3.2%
CCOC(=O)C1(CCOc2ccccc2)CCN(Cc2ccc(OC)c(COC)c2)CC1	0.0%	-161.6%	11.2µM*	?
O=C(Nc1ncccc1O)c1ccc(NS(=O)(=O)c2ccc3[nH]c(=O)[nH]c3c2)cc1	0.131µM*	0.104µM*	2.5%	0.0%
O=C(NCc1ccccn1)c1ccc(Cl)c(S(=O)(=O)Nc2ccccc2C(=O)NCc2ccccn2)c1	11.7µM*	9.28µM*	31.9%	29.9%
CCCCCCCSc1cc(OC)c(CCN(C)C)cc1OC	?	4.65µM*	?	?
Cc1ccc(C(=O)NCCN2C3=NC[C@H](Cc4ccc(O)cc4)N3C[C@H]2Cc2ccc(O)cc2)cc1Br	4.15µM*	2.94µM*	-6.6%[8.37 µM]	-25.7%
CCN1C(=O)[C@@H]2[C@@H](c3ccc(SC4CCCCC4)cc3)N3CCCC[C@@]3(C(=O)OC)[C@@H]2C1=O	?	11.7µM*	-4.1%	-6.5%
Cn1c(SCC(=O)N/N=C/c2ccc([N+](=O)[O-])s2)nnc1-c1ccccc1	6.57µM*	?	11.2µM*	-8.5%
CC(C)CN(C(=O)CN1CCN(c2ccc(F)cc2)CC1)c1c(N)n(CC(C)C)c(=O)[nH]c1=O	-2.1%	75.2%	20.3%	-1.9%
CC(=O)N1C(=O)C(=C2C=C(C)OC(C)=C2)c2ccccc21	-1.4%	?	10µM*	-15.5%
O=C(c1cnc2n(c1=O)CCS2)N(c1ccccc1)C1CCCCC1	?	6.57µM*	18.1%	-10.0%
Nc1ccc(C(=O)C(=O)c2ccccc2)cc1	·	·	-3.5%	-2.0%
CCCC(c1nnnn1CC(=O)OCC)N(Cc1cc2c(C)cc(C)cc2[nH]c1=O)C1CCCC1 (stereo unspecified)	13.1µM*	·	12.2%	4.8%
O=C(COC(=O)c1ccc(Br)o1)Nc1cccc(S(=O)(=O)N2CCCCCC2)c1	·	10.1%	-26.4%	2.9%
Cc1ccc2oc(=O)c3cc(C(=O)NCCCN4CCc5ccccc5C4)sc3c2c1	-16.9%	11.7µM*	-19.9%	-9.1%
CN(CC(=O)Nc1cccc(F)c1)CC(=O)Nc1ccccc1-c1ccccc1	·	·	?	23.8%
SMILES	Pf growth 48h	Pf growth 96h	HCV inhibitor	AMA1-RON2 inh
Cc1c(C(=O)Nc2ccc(-c3nnc4n3CCCCC4)cc2)oc2ccc(Br)cc12	25.2%	11.4%	11.2µM*	-9.5%
O=C(CC12CC3CC(CC(C3)C1)C2)N/N=C\c1ccc[nH]1	-14.5%	?	0.8%	9.7%
c1ccc2c(N3CCCCC3)nc(N3CCCC3)nc2c1	13.1µM*	4.65µM*	3.16µM*	8.7%
CCOC(=O)c1ccc(Oc2cn[nH]c2-c2ccc(O)cc2O)cc1	?	?	?	90.3%
Cn1c(CNC(=O)OC(C)(C)C)nnc1SCC(=O)N1CCOCC1	33.7%	42.4%	-1.6%	1.7%
Cn1nnnc1Sc1ncnc2scc(-c3ccc(Cl)cc3)c12	6.57µM*	3.7µM*	·	·
COc1ccc(C2NCc3ccc4c(c3-n3cccc32)OCO4)cc1O (stereo unspecified)	6.57µM*	·	0.562µM*	-26.0%
C#CCOCCOCCOCCNc1nc(N2CCN(C(=O)[C@H]([C@@H](C)CC)n3cc(CCCCN)nn3)CC2)nc(N2CCN(C(=O)[C@H](C)n3cc(CCCN=C(N)N)nn3)CC2)n1	?	3.5%	12.5%	-0.8%
C/C(=N\NC(=O)CC(C)C)c1ccc(N2CCCCC2)cc1	36.9%	44.5%	?	1.8%
COC(=O)c1c(C)c2c(C)cc3ccccn3c-2c1C(=O)OC	7.7%	·	10µM*	-24.8%
